Measured values from PubChem BioAssay AID1458 (National Center for Advancing Translational Sciences (NCATS), 2008).
The campaign covered roughly 210,000 compounds. About 5,900 (2.8%) were called active. Inconclusive results (about 5%) are left out. Calls follow the shape of the dose curve; as a rule, active = well fitted activation curve with a large enough effect; inconclusive = small, poorly fitted or top-dose-only effect; inactive = no such curve, though single readings can be large or run the other way. Many of the other results were omitted from the sample, so actives are more common in it than they were.

Assay: qHTS Assay for Enhancers of SMN2 Splice Variant Expression; also: nearly all actives have a fitted effect of over 55% in size; as to activity change, positive = activation: % of control where 0% means no effect
Details: HEK293 SMN2-luciferase splicing reporter, luminescence, 30-36 h; series mostly up to 46.1 µM; activity change, positive = activation: at the top concentration
Description: NIH Chemical Genomics Center [NCGC] NIH Molecular Libraries Probe Production centers Network [MLPCN] MLPCN Grant: R03 MH084179-01 Assay Submitter (PI): Elliot Androphy NCGC Assay Overview: Spinal muscular atrophy (SMA) is caused by insufficient levels of the survival motor neuron protein SMN. The SMN locus on chromosome 5q13 contains two inverted copies of SMN called SMN1 and SMN2 which are 99% identical at the amino acid level. SMN1 is a fully functional protein and SMN2 skips exon 7 90% of the time. Skipping of exon 7 produces non-functional protein product. 10% of the SMN2 protein includes exon 7 and is fully functional. In the SMA disease state, mutations in the SMN1 locus are the cause of the disease state. Because only 10% of SMN2 is of the fully functional form, it is not sufficient to overcome the deficiency produced by the loss of the SMN1 product. A therapy that either increase the amount of SMN2 product made or to increase the inclusion of exon 7 has been proposed for the treatment of SMA. We have designed an assay to identify small molecules that can increase the amount of functional SMN2 product by appending a luciferase reporter gene after the native SMN2 gene, such that inclusion of exon 7 in the expressed product places the luciferase sequence in frame, thus generating functional luciferase enzyme.
NCGC Assay Protocol Summary: This screen utilizes a luciferase reporter gene assay, combining the promoter and splicing based cassettes in tandem with the major portion of the native SMN2 cDNA, and then transfected into HEK293 cells. Compounds that increase luciferase signal presumably enhance expression of the functional SMN2 splice variant. Passaging media contained DMEM w/ glutamax (+phenol red) 10% FCS, 1x pen/strep, 200 ug/ml hygro, 1x sodium pyruvate. Assay media contained DMEM w/ glutamax (-phenol red) 10% FCS, 1x pen strep, 1x pyruvate Sequence, Parameter, Value, Description (1) Cells, […], 2000 cells/well, 1536 TC treated White solid bottom plate (2) Time, 10-12 hours, 37C 5% CO2 (3) Compound, 23 nl, MLSMR Library (4) Control Compound, 23 nL, Sodium butyrate st 4.5mM (final) conc (5) Time, 30-36 hours, 37C 5% CO2 (6) Reagent, 3 ul, One Glo (TM) from Promega (7) Time, 5-15 minutes, Room temp (8) Detector, Viewlux: luminescent read, 60 second integration, high speed 2x binning Keywords: Spinal muscular atrophy, SMA, SMN2, high throughput screening, MLSMR, MLPCN, NIH Roadmap, qHTS and NCGC
Potency is read from the fitted curve at half-maximal effect.

Activity change, positive = activation, inactive:
FC(F)(F)c1cc(Nc2nc3ccccc3c3nncn23)ccc1Cl -29.6%
O=C(Cn1ncc2c3ccccc3n(Cc3ccccc3)c2c1=O)NCc1ccccn1 11.5%
COc1ccc(C)cc1N(CC(=O)N1CCC(C)CC1)S(=O)(=O)c1ccc(C)cc1 -6.31%
COc1ccccc1Nc1cc(C(=O)NCCCN(C)C2CCCCC2)c2ccccc2n1 -53.1%
CCCCNC(=O)c1cc(-c2ccc(Cl)c(Cl)c2)on1 3.08%
Cc1n[nH]c(C)c1S(=O)(=O)N1CCCC(C(=O)Nc2ccc(Br)cc2)C1 (stereo unspecified) -57.6%
Cc1cccc(C(=O)N2CCCN(C(=O)c3cccc(C)c3)CC2)c1 -9.38%
Cc1ccc(-n2c(=O)c3cccnc3n2CC(=O)NCc2ccc(F)cc2)cc1C -1.87%
COc1cc(CNCCSc2nnnn2C)ccc1OCc1ccc(Cl)cc1Cl -16%
Cc1cnc(C(=O)OCC(=O)N2CCc3ccccc32)cn1 2.69%
Cc1ccc(-n2nc(CO)c(C(=O)NCCc3ccccc3)n2)cc1 -5.5%
Cc1ccc(-c2ccc(CCC(=O)O)n2-c2ccc(C(N)=O)cc2)cc1 1.29%
COC(=O)c1ccccc1NS(=O)(=O)c1ccc2c(c1)CCCN2C(C)=O -4.36%
O=C(Nc1nc2ccc(F)cc2s1)c1nc(SCc2ccccc2F)ncc1Cl 3.21%
COc1ccc(-n2c(C)nc3c(cnn3-c3ccc(F)cc3)c2=O)cc1 -9.72%
O=C(COc1ccc(Cl)cc1)N(Cc1ccco1)Cc1ccco1 -7.98%
O=C(CCS(=O)(=O)c1cccc2nsnc12)N1CCN(c2ccccc2F)CC1 -8.49%
Cc1ccc(Cl)cc1N1CCN(C(=O)CN2C(=O)COc3ccc(S(=O)(=O)N4CCOCC4)cc32)CC1 1.39%
CCN1CCN(Cc2c(O)ccc3oc(C)c(C(=O)Nc4ccc(C)cc4C)c23)CC1 7.3%
CC(=O)Nc1ccc(C(=O)Nc2nc(-c3cc(C)n(Cc4ccccc4)c3C)cs2)cc1 -33.5%
COc1cc(C(=O)OCc2ccc([N+](=O)[O-])cc2)cc(OC)c1OC -2.26%
COc1ccc(-n2c(SCC(N)=O)nc3c(oc4ccccc43)c2=O)cc1 -12.5%
COc1ccccc1CNC(=O)CCCCn1c(=O)c2ccccc2n(CC(=O)Nc2cc(Cl)ccc2C)c1=O 2.43%
COc1ccccc1C(=O)Nc1c(C(=O)N(C)Cc2ccccc2)sc2nc(C)c(Cl)c(C)c12 -27.4%
COc1ccc(C2CC(c3cccs3)=Nc3ccccc3S2)cc1OC (stereo unspecified) -15.2%
Cc1ccc(-n2c3nc(=O)[nH]c(=O)c-3cc3c(Cl)cccc32)cc1 1.85%
Cc1cccc(OCC(O)Cn2c(=N)n(CCN3CCOCC3)c3ccccc32)c1 (stereo unspecified) -2.16%
COc1cc(C(=O)N(Cc2ccc(C(C)C)cc2)C2CCS(=O)(=O)C2)cc(OC)c1OC (stereo unspecified) -5.52%
Cc1cc(NC(=O)c2cnn3cccnc23)n(-c2ccccc2)n1 -9.99%
COc1ccccc1-c1noc(CSc2nnc(-c3ccccc3)n2-c2ccc(C)c(C)c2)n1 6.46%
CN(Cc1ccccc1)C(=O)c1cc2c(=O)n(C)c3ccccc3c2s1 -7.18%
O=C(CSCc1ccc(Cl)cc1)N1CCN(Cc2ccc3c(c2)OCO3)CC1 -32.9%
O=C(Cc1ccccc1)NC(=S)Nc1ccc(N2CCCCC2)cc1 1.23%
COc1ccc(NC(=O)c2sc(N)nc2-c2ccccc2)cc1 11.7%
C(=N\Nc1ccc2ccccc2n1)/c1ccc2c(c1)OCO2 -36.4%
CCn1c(=O)cc(OCC(=O)Nc2cc(Cl)c(OC)cc2OC)c2ccccc21 7.37%
COc1cccc(OC)c1C(=O)Nc1ccc(N2CCCCC2)cc1 -25.4%
Cn1nc(-c2ccccc2)c(-c2nc(-c3ccc(Cl)cc3)no2)c1Cl -29.9%
Cn1c(=O)cc(OCC(=O)N2CCN(c3ccccc3)CC2)c2ccccc21 4.37%
COc1cccc(CNC(=O)c2ccc3c(c2)N(Cc2ccc(C(F)(F)F)cc2)C(=O)c2ccccc2S3)c1OC 1.81%

Potency, active:
Cc1ccc(NC(=O)c2sccc2C)cc1[N+](=O)[O-] 14.1 µM
Cc1cc(C)c(C#N)c(SCC(=O)Nc2ccccc2)n1 12.6 µM
Cc1csc(-c2coc3cc(O[C@@H]4O[C@H](CO)[C@@H](O)[C@@H](O)[C@H]4O)ccc3c2=O)n1 20 µM
CNc1nc(Nc2ccc(C)c(Cl)c2)nc(N)c1[N+](=O)[O-] 11.2 µM
O=C(Nc1ccn(Cc2ccccc2)n1)c1n[nH]c([N+](=O)[O-])c1Cl 3.16 µM
Cn1nnc2cc(C(=O)NCCC3=CCCCC3)ccc21 11.2 µM
COc1ccc(C2=Nc3cc(C)ccc3OC2)cc1 2.82 µM
CCn1nnnc1SCC(=O)c1ccc(C)cc1C 2.82 µM
O=C(CCc1ccccc1)Nc1cccc(-c2nnc(-c3ccco3)o2)c1 12.6 µM
CCc1cc(C(N)=O)c(NC(=O)c2ccc(OC)cc2)s1 11.2 µM
Cc1cc(NC(=O)Cn2nc(C(F)(F)F)c3c2CCCC3)no1 14.1 µM
